In PubChem BioAssay AID425 (Sanford-Burnham Center for Chemical Genomics, 2006):
Values joined by “and” are separate entries in the source; they are usually repeats but may differ in a detail not shown here. Equal entries are not always repeated. About 190 (0.17%) of roughly 110,000 compounds were called active. Cut-off read from the data, not from the text of the source: active = inhibition above about 50%; inactive = the rest. The full list was thinned out, with actives kept by preference. Potency and affinity values are given separately.

target: Dual specificity protein phosphatase 6 (Rattus norvegicus) (UniProt Q64346); assay: MKP-3 phosphatase inhibitors, primary screen, biochemical, rat enzyme, in vitro (AID 425); conditions: recombinant MKP-3 phosphatase activity, fluorescence; at 20 µM; active compounds read high;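 note: plate controls were vehicle for no effect and reference inhibitor for full effect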
Sequence (Q64346 whole entry, looked up): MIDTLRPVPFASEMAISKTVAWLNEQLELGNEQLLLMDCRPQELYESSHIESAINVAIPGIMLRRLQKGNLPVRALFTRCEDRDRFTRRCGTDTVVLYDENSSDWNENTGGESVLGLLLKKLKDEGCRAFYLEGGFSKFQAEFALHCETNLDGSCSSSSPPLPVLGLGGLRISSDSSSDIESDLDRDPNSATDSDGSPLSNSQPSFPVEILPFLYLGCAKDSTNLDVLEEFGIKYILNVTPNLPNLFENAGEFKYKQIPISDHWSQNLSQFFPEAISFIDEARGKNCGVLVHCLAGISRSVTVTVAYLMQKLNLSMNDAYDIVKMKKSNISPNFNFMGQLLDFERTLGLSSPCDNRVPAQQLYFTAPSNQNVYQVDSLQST

inhibition, active:
CC(=O)N(C)C1=C(Cl)C(=O)c2ccccc2C1=O 54.9%
CCOC(=O)c1c2c(n(C)c1CO)C(=O)C(=O)c1ccc(Br)cc1-2 120%
O=C(O)c1cccc2c1NC(c1ccc([N+](=O)[O-])cc1)C1CC=CC21 (centres undefined) 71.1%
Cc1cc([N+](=O)[O-])cc2c1NC(=O)C2=O 79.8%
O=C(/C=C/c1ccco1)/C=C/c1ccc(-c2ccc(Cl)c(Cl)c2)o1 75.1%
O=C1C=CC2=C3Oc4c(ccc5cc(O)ccc45)C(c4ccccc4C(=O)O)C3C=CC2=C1 (centres undefined) 82.7%
Cc1cc2n(n1)SC(Nc1ccccc1)N2 (centres undefined) 61.5%
O=[N+]([O-])c1ccc(C=Nc2ccc(Cl)c([N+](=O)[O-])c2)s1 67.5%
Oc1c(Br)cc(Br)cc1C=Nc1ccc(Cl)c2cccnc12 98.2%
COc1cc(/C=C2/SC(=S)NC2=O)c([N+](=O)[O-])cc1OC 50.1%
CC(=O)C(C(C)=O)C1=C(Cl)C(=O)C(=O)c2ccccc21 71%
CC(Cc1ccccc1)N=C(N)/C(C#N)=C\c1[nH]c2ccccc2c1O (centres undefined) 69.4%
Cc1nonc1NC1(O)C(=O)c2ccccc2C1=O 106%

inhibition, inactive:
O=C1N=c2ccccc2=C1c1sc(=O)n(-c2ccc(O)cc2)c1O 0.6%
CCOCCOC(=O)c1ccc(NC(=O)/C=C/c2ccc(OC)c(Br)c2)cc1 2.5%
CC(C)OC1=C(Cl)C(=O)c2ccccc2C1=O 5.3%
O=C(O)c1ccc(NC2=C(N3CCCCC3)C(=O)c3ccccc3C2=O)cc1 1.7%
Cn1c(O)c(N=NC(=O)COc2ccc3ccccc3c2)c2cc(Br)ccc21 3%
O=C(c1ncc[nH]1)c1ccccc1C(=O)N1CCOCC1 1.3%
CCOc1ccc2nc(Nc3nc(C)c(C)c(=O)[nH]3)nc(C)c2c1 1.2%
COc1cccc(C2=NN(C(=O)COc3ccccc3)C(O)(C(F)(F)F)C2)c1 (centres undefined) 1.7%
COc1ccc(Br)c(C=Nc2cccc3nsnc23)c1O 14.8%
Cc1ccc(C(=O)c2nocc2C(=O)c2cccs2)cc1 -9.8%
Cc1c(CN(C)C)c2c(n1C)C(=O)c1ccc(Br)cc1-2 1.2%
Cc1ccc(C)c(C(=O)COC(=O)c2ccc(Br)o2)c1 -15.9%
O=C(O)c1ccccc1NCN1C(=O)C2CC=C(Cl)CC2C1=O (centres undefined) 5.2%
COc1ccc(NC(=O)c2ccco2)cc1NC(=O)c1ccco1 0.7%
O=C(c1ccc(N2CCN(C(=O)c3ccccc3)CC2)cc1)c1cccc(F)c1 4.8%
O=C(O)c1ccc(-n2c(=O)c3ccccc3c3ccccc3c2=O)cc1 1.5%
CCc1ccc(OCC(=O)NCCN(C)C)c(Br)c1 -12%
O=C(/C=C/c1ccco1)Nc1ccc(Cl)c(Cl)c1 10.7%
CC(=O)Nc1ccc(S(=O)(=O)NN2C(=O)c3ccccc3C2=O)cc1 2.6%
O=[N+]([O-])c1cccc(C2Nc3ccc4ccccc4c3C3C=CCC32)c1 (centres undefined) 8.7%
CC(C)(C)NC(=O)C(=O)N/N=C/c1ccc(Cl)cc1 -3.9%
O=C(Nc1cccc2c1CCCC2)c1ccco1 -7%
CCOC(=O)c1c(C)[nH]c(/C=C(/C#N)C(N)=NCc2ccccc2)c1O 1.3%
CC(=O)CC(=O)Nc1ccc(C)c(Cl)c1 -2.2%
CN1C(=O)NC(=O)/C(=C/c2ccc(-c3ccc([N+](=O)[O-])cc3Cl)o2)C1=O 12%
Cc1cccc(N2CCN(C(=O)c3ccc(Cl)c(Cl)c3)CC2)c1C 3.8%
C=CCN1C(=O)/C(=C/c2ccc(Cl)cc2)C(=O)NC1=S 1.8%
CCOc1ccc(NCC(=O)N/N=C/c2cc([N+](=O)[O-])ccc2O)cc1 5.2%
Cc1cc(N)ccc1-n1c(C)ccc1C -1.5%
CC(=O)Nc1ccc(S(=O)(=O)NCC(C)NS(=O)(=O)c2ccc(NC(C)=O)cc2)cc1 (centres undefined) -11.4%
CC(=O)c1ccc(NC(=O)c2ccc3c(c2)OCCO3)cc1 -4.6%
O=C(COc1ccc(Cl)cc1)Nc1ncccn1 -2.2%
COc1ccc(S(=O)(=O)Nc2cccc([N+](=O)[O-])c2C)cc1 -0.4%
CC(C)Cc1cc(C(=O)NCCN2CCOCC2)no1 -10.2%
COc1ccc(/C=C2/SC(=O)N(CC(=O)Nc3ccc(F)c(Cl)c3)C2=O)cc1OC 1.4%
Cc1ccc2c(c1)C1C=CCC1C(c1ccc([N+](=O)[O-])cc1)N2 (centres undefined) 3.4%
CC(=O)c1ccc(N2C(=O)c3c(Cl)c(Cl)c(Cl)c(Cl)c3C2=O)cc1 1.4%
CCN(CC)S(=O)(=O)c1cccc(C(=O)Oc2cccnc2)c1 -10.3%
Cc1ccc(C)n1-c1ccc(Br)cc1C(=O)O 0.2%
O=C1C=C/C(=N\S(=O)(=O)c2ccc(F)cc2)c2ccccc21 -2%
O=C(CN1CCCCCC1)Nc1cccc2c1OCO2 0.2% and -9.3%
CCn1c(/N=C/c2c[nH]c3ccccc23)nc2ccccc21 -7.4%
Oc1[nH]c2ccccc2c1N=Nc1nc(-c2ccccc2)c2cc(Br)ccc2n1 12%
Oc1ccccc1/C=N/Nc1cc(N2CCCCC2)nc(N2CCCCC2)n1 -0.5%
C=CCn1c(SCC(=O)NCc2cccs2)nnc1C1CCCCC1 -0.2%
CCOC(=O)C(C(=O)OCC)c1cc(Br)c2noc3c2c1C(=O)c1ccccc1-3 23.6%
O=C1NN(c2ccccc2)C(=O)/C1=C/c1ccc(-c2ccc(F)cc2)o1 -3.3%
O=C(O)c1ccc(-n2cccc2)cc1O 4.3%
O=[N+]([O-])c1cccc(S(=O)(=O)Nc2ccccc2-c2ccccc2)c1 -0.7%
COc1ccc(/C=C2\SC(=O)N(CC(=O)Nc3ccc(C)cc3C)C2=O)cc1 -0.5%
COc1ccc(-c2cc3ccccc3n2CC(O)CN2CCN(CCO)CC2)cc1 (centres undefined) -0.9%
CC(=O)N(C)c1ccc(NC(=S)Nc2ccccc2)cc1 2.9%
CC(=O)Nc1ccc(S(=O)(=O)Nc2cc(C)ccc2C)cc1 0.4%
COC(CNS(=O)(=O)c1ccc(Cl)cc1)c1ccccc1 (centres undefined) -0.6%
Cc1ccc2oc(-c3cccc(NC(=O)COc4ccccc4[N+](=O)[O-])c3C)nc2c1 0.7%
CCCC1=NN2C(=N)/C(=C/c3cc(OC)ccc3OC)C(=O)N=C2S1 1.4%
CC(Cc1ccccc1)N=Cc1c(O)[nH]c2ccccc12 (centres undefined) 3.3%
Cc1ccc(C(=O)O)cc1N1C(=O)c2ccccc2C1=O -1.1%
O=[N+]([O-])c1ccc(C(O)CN2CCN(C/C=C/c3ccccc3)CC2)cc1 (centres undefined) 3.6%
Oc1ccccc1/C=N/Nc1cc(N2CCOCC2)nc(N2CCOCC2)n1 5.6%
COC(=O)c1cc(C(=O)OC)cc(S(=O)(=O)O)c1 -0.1%
COc1ccc(/C=C2/SC(=O)N(CC(=O)Nc3ccc(C)c(C)c3)C2=O)cc1OC 3.6%
Clc1ccc(-c2ccc(/C=C\c3nc4ccccc4o3)o2)cc1 4.5%
O=S(=O)(c1cc(Cl)cc(Cl)c1O)c1cc(Cl)cc(Cl)c1O -3.1%
Cc1cccc(C)c1NC(=O)c1ccc2c(c1)OCCO2 2.1%
O=C(O)c1cccc(N2C(=O)CCC2=O)c1 -5.5%
CCOC(=O)C1C(=O)CC(C)(O)C(C(=O)OCC)C1c1ccc(OCC)cc1 (centres undefined) 0.2% and -2.5%
Cc1ccc2nc(NC(=O)c3ccccc3)sc2c1 1.9%
COc1ccc(-n2c(C)cc(C)nc2=O)cc1 -1.5%
O=C(O)c1ccc(Cl)c(-c2ccc(/C=N\Nc3ccc([N+](=O)[O-])cn3)o2)c1 8.7%
COc1ccc2nc(SCC(=O)Nc3ccccc3)[nH]c2c1 -2.1%
Nc1nnc(SCc2coc(-c3ccc(Cl)cc3)n2)s1 -7.1%
Cn1cnnc1Sc1nc2c(c(=O)n(C)c(=O)n2C)n1C -3.7%
Cc1ccc(C)n1-c1cc(C(=O)O)cc(C(=O)O)c1 32.5%
c1ccc(-c2nnc(-c3ccccn3)nc2-c2ccccc2)cc1 -0.7%
O=C(Nc1ccc(Br)cc1)N1CCCCCCC1 -0.5%
Cc1ccc(-c2csc3nnc(SCC(=O)Nc4nsc(-c5ccccc5)n4)n23)cc1 -3.1%
COc1cc(/C=C2\NC(=S)NC2=O)c([N+](=O)[O-])cc1OC 13.3%
O=C1CC(c2ccccc2)CC2=C1C(c1cccnc1)Nc1ccc(C(=O)c3ccccc3)cc1N2 (centres undefined) 8.5%
CCOC(=O)CCn1nnc(N)n1 -5%
Cc1c(C)c2ccc(OCC(=O)c3ccc(-c4ccccc4)cc3)cc2oc1=O 1.8%
COc1cc(/C=C2/SC(=S)N(CC(=O)Nc3cccc(C(=O)O)c3)C2=O)cc(OC)c1OC 1.9%
CCOC(=O)c1c(NC(=S)NCc2ccccc2)sc2c1CCC2 0%
Cc1cc(N2C(=O)NC(=O)/C(=C\c3ccco3)C2=O)ccc1Br 42.1%
Cc1ccc(C)n1-c1ccc(C(=O)O)c(Cl)c1 28.4%
O=C1NC(=O)N(c2ccccc2)C(=O)/C1=C\c1ccc(Br)o1 8.3%
